Source: PubChem BioAssay (The Scripps Research Institute Molecular Screening Center)
CHRM1 agonist = human M1 muscarinic receptor agonists, primary screen, Fluo-8 calcium fluorescence, CHO-K1 cells, HTS; activation, % at 3 µM; CHO-K1 hM1, agonist mode; 0% DMSO, 100% acetylcholine EC100; Muscarinic acetylcholine receptor M1 (Homo sapiens), P11229; hit rate 0.33% among 360,000; AID 588814, 2011;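 active means activation above the run's mean compound activation plus 3 SD, cut at about 16% in these data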;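 further: peak over basal fluorescence ratio within a 140 s kinetic read after compound addition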
Target sequence (P11229 whole entry, looked up): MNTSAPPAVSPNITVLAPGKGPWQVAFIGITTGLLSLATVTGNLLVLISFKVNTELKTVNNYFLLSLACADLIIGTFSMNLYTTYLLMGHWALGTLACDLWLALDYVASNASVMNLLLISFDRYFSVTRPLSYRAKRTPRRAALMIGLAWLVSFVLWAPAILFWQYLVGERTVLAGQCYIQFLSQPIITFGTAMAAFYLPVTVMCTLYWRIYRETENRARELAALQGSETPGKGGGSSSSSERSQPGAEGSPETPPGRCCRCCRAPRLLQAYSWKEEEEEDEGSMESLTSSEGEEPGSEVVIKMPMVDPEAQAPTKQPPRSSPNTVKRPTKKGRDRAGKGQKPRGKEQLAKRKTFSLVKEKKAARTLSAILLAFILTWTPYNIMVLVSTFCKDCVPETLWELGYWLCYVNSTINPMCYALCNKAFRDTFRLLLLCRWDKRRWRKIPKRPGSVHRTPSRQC
CHRM1 antagonist = human M1 muscarinic receptor antagonists, primary screen, CHO-K1 cells, Fluo-8 calcium fluorescence, 1536-well; CHO-K1 hM1, ACh EC80 antagonist; inhibition, % at 3 µM; hit rate 1.3% among 360,000; AID 588852, 2011;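 active means percent inhibition above its own plate's cutoff, namely the mean of that plate's compound wells plus 3 SD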;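 further: peak over basal fluorescence ratio during 140 s after agonist addition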
CHO-K1 Ca antag = counter-screen for M1 antagonists: effect in parental CHO-K1 cells; ATP-induced calcium, Fluo-8 fluorescence; inhibition, % at 3 µM; hit rate 0.6% among 360,000;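 active means inhibition above a per-plate cutoff, the plate's mean sample inhibition plus 3 SD, cut at about 24% in these data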
M1 PAM = human M1 muscarinic receptor positive allosteric modulators, primary screen, CHO-K1 cells, Fluo-8 calcium fluorescence, 1536-well | CHO-K1 hM1, ACh EC20; 0% = ACh EC20, 100% = maximal ACh | AID 588819, 2011 | hit rate 0.088% among 360,000 | Muscarinic acetylcholine receptor M1 (Homo sapiens), P11229 | activation, % at 3 µM; in the data active means activation above about 19%, passing the limit was not always enough
M1 PAM parental = nonselective calcium activators in parental CHO-K1 cells, primary screen, counter-screen for M1 PAM project, cell-based, Fluo-8 calcium fluorescence, full deck, 1536-well | ATP EC20; 0% at ATP EC20, 100% at ATP max | activation, % at 3 µM | hit rate 0.02% among 360,000 | AID 602247, 2012;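 active means activation above the run cutoff, the mean activation of all test compounds plus 3 SD, cut at about 40% in these data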;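 further: peak over basal fluorescence ratio in a 140 s read after ATP addition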
CHO-K1 Ca ag = counter-screen for M1 agonists: effect in parental CHO-K1 cells. Fluo-8 calcium fluorescence; scaled to maximal ATP response, vehicle zero. activation, % at 3 µM. hit rate 0.48% among 360,000; in the data active means activation above about 15%;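 further: untransfected CHO-K1 host cells lacking M1 receptor as counterscreen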
Hits are given with their value; n = inactive; x = no result shown. In the library only some 2.4% were active in any assay of this set; here they are far more common.

SMILES	CHRM1 agonist	CHRM1 antagonist	CHO-K1 Ca antag	M1 PAM	M1 PAM parental	CHO-K1 Ca ag
COc1ccccc1N(CC(=O)NC1CCCC1)S(=O)(=O)c1cccc(C(F)(F)F)c1	n	n	n	n	n	n
CCN(CC1CCCN(CCc2cccc(OC)c2)C1)C(=O)c1ccoc1C (stereo not drawn)	n	n	n	n	n	n
C=CC[C@@H](CC(=O)N[C@@H](CO)Cc1ccccc1)C(=O)NC[C@H](OC(=O)[C@@H](CC=C)Cc1ccc(F)cc1)c1ccccc1	n	n	n	n	n	n
OCCN(CCO)CC(O)CN1c2ccccc2Sc2ccccc21 (stereo not drawn)	n	n	n	n	n	n
CCOC(=O)C1(C(=O)OCC)NC(=O)CC1CC (stereo not drawn)	n	n	n	n	n	n
CN1CCN(C(=O)c2ccccc2NC(=O)c2ccccc2Br)CC1	n	n	n	n	n	n
CC(C)(C)OC(=O)NCCCCCNC(=O)c1nc[nH]c1C(=O)NCCCCCNC(=O)OC(C)(C)C	n	44	n	n	n	n
CCCC(=O)Nc1nnc(S(=O)(=O)N(CC)c2ccccc2)s1	n	n	n	n	n	n
COc1ccc(C(C(=O)OCCN(C)C)c2ccccc2)cc1 (stereo not drawn)	n	78.3	n	n	n	n
CC(C)NS(=O)(=O)c1ccc(NC(=O)C(C)Oc2ccc(C(=O)c3ccccc3)cc2)cc1 (stereo not drawn)	57	66	51	n	n	44
CC(C)CCCCCCCCCCCCC(=O)NCC(=O)NC1C(C)OC(Nc2ncnc3nc[nH]c23)C(O)C1O (stereo not drawn)	n	n	n	n	n	n
CN(C)c1ccc(NC(=O)N2CCOCC2)cc1	n	n	n	30.3	n	n
CN1CCN(CC(=O)Nc2ccc([N+](=O)[O-])cc2Br)CC1	n	n	n	n	n	n
CCOc1cc(/C=N/n2cnnc2)ccc1OC(=O)c1cccc([N+](=O)[O-])c1	n	n	31	n	n	n
CC(C)c1ccc(N(CC(=O)NCc2ccco2)C(=O)CCC(=O)Nc2nccs2)cc1	n	n	n	n	n	n
O=C(Nc1ccc(Cl)cc1)Nc1ccccc1NS(=O)(=O)c1cccs1	n	33.5	34.4	n	n	15.5
CCCCCC[N+](C)(C)CC/C=C1/c2ccccc2Sc2ccc(Cl)cc21	n	99	n	n	n	n
Cc1c(C(=O)OCCN2CCCCC2)oc2ccccc12	n	91.8	n	n	n	n
Cn1c(=O)c([N+](=O)[O-])c(NCCCn2ccnc2)c2ccccc21	n	n	n	n	n	15.3
Cc1nc(Cl)sc1C(=O)Nc1ccc(F)cc1	n	n	n	n	n	n
CC(=O)N(c1cc(C)ccc1C)c1ccccc1[N+](=O)[O-]	n	n	n	n	n	n
O=C(Nc1ccccc1)Nc1ccc(Cl)c([N+](=O)[O-])c1	n	n	n	n	n	17
CSC1=NSC2=NC(=O)/C(=C/c3coc4ccccc4c3=O)C(=N)N12	78.0	55.8	34.7	n	n	45.4
CCOc1ccccc1N1CCN(C(=S)NC(=O)C23CC4CC(CC(C4)C2)C3)CC1	n	n	n	n	n	n
Cc1ccc(NC(=O)CSc2nnnn2C)cc1S(=O)(=O)N1CCCCC1	n	n	n	n	n	n
COc1ccccc1Nc1nc2ccc(C)cc2cc1C#N	n	n	24.7	n	n	n
CC12CNCC(C)(CN(C(c3ccccc3)c3ccccc3)C1)C2	n	58.9	n	n	n	n
CC(C)C(O)(C#CCN1CCCCC1)C(C)C	n	64.1	n	n	n	n
